# Bioassay records (PubChem BioAssay)
# Rows were chosen to be rich in hits. Some 1% of all compounds tested hit in one or more screens of this group.
# TRb-SRC2 inh – qHTS for Inhibitors of the Interaction of Thyroid Hormone Receptor and Steroid Receptor Coregulator 2 | Thyroid hormone receptor beta (Homo sapiens), P10828 | TRbeta-SRC2 peptide binding, fluorescence polarization; receptor liganded with 1 µM T3 | hit rate 0.065% among 280,000 | Potency, µM (top dose mostly 106 µM), for inactives: at the top dose activity change, negative = inhibition, usual class: inhibitors;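 note: potency is the fitted concentration of half-maximal effect; plate controls were bound peptide for no effect and peptide without receptor for full effect; nearly all actives have a fitted effect of over 50% in size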
# Target sequence (P10828 whole entry, looked up): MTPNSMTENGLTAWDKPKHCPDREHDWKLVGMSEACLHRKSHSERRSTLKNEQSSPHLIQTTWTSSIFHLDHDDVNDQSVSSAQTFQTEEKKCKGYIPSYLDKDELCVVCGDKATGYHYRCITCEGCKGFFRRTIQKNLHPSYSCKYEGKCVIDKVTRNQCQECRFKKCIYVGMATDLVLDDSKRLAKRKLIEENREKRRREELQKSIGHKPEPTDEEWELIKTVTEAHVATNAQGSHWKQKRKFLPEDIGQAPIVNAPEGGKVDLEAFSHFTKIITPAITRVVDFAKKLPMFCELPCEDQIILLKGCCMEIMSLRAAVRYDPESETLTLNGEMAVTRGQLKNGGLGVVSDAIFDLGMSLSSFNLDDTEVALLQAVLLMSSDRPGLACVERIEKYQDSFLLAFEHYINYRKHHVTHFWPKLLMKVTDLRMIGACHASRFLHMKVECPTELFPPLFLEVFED
#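 Quantitative HTS by FP: 0.6 uM TRb LBD, 20 nM labeled SRC2 20-mer, 1 uM T3, 5% DMSO; 5 hr ambient incubation; % activity per concentration and potencies from concentration series.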
# TR SRC2 fluor cs – Total Fluorescence Counterscreen for Inhibitors of the Interaction of Thyroid Hormone Receptor and Steroid Receptor Coregulator 2; TRb/SRC2 Texas Red total fluorescence interference; Potency, µM (titrated, usually from 106 µM), without a hit: at the highest dose fluorescence change, negative = quenching; hit rate 0.29% among 280,000; active = well fitted curve in either direction with a large enough effect; inconclusive = small, poorly fitted or top-dose-only effect; note: potency is the fitted concentration of half-maximal effect; % is set by controls: 0 for no effect and ±100 for the full control effect
#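 Flags fluorescent or light-absorbing compounds by total fluorescence, S + 2P, at 555 nm excitation and 632 nm emission. Mixture: 20 nM Texas Red SRC2 peptide, 0.6 uM human TRb LBD, 1 uM T3, 5% DMSO; compound exposure 5 h at ambient temperature.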
# TSHR antag – Antagonists of the Thyroid Stimulating Hormone Receptor: HTS campaign | TSHR-expressing cells, TSH-stimulated cAMP HTRF, 2 h; active compounds read low | activity change, negative = inhibition, % at 11.5 µM | hit rate 0.2% among 330,000 | AID 504810, 2011;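 active = activity change below a set negative limit, meaning inhibition stronger than a set level, cut at about -70% in these data; inconclusive = activity change between two set negative limits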; note: % is set by controls: 0 for no effect and ±100 for the full control effect
#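 Cell-based HTRF cAMP assay; TSHR cells + compound, TSH EC80 (4nM final), 2 h, 37 deg C. Lysis with anti-cAMP cryptate and cAMP-d2, 30 min RT, read 665/620 nm.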
# NPSR antag – qHTS Assay for Antagonists of the Neuropeptide S Receptor: cAMP Signal Transduction. Potency, µM (series often up to 38.3 µM), for the others: top-dose activity change, negative = inhibition, most hits filed as inhibitors. Q6W5P4. CHO-NPSR cells, cAMP TR-FRET, antagonist mode. hit rate 1% among 220,000. AID 1461, 2008; note: potency is the fitted concentration of half-maximal effect; % is set by controls: 0 for no effect and ±100 for the full control effect; nearly all actives have a fitted effect of over 50% in size
# Coupling enz – qHTS Assay for Inhibitors of Fructose-1,6-bisphosphate Aldolase from Giardia Lamblia: Coupling assay counterscreen; coupling enzyme system counterscreen, AmpLite Red fluorescence; activity change, negative = inhibition, % at 58.2 µM, hits read low; hit rate 0.67% among 290,000; AID 2472, 2010; in the data active = activity change below about -30%; note: % is set by controls: 0 for no effect and ±100 for the full control effect
#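 Counterscreen lacking aldolase: glyceraldehyde-3-phosphate coupling-enzyme reagent preincubated 10 min at RT with compound (at 57.5 uM final), then substrate/coupling system with AmpLite Red added; fluorescence read at 525/598 nm after 20 min RT.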
# TCR act – Activators of T cell receptors: qHTS campaign | primary human leukocytes, anti-CD3, IL-2 HTRF, 48 h | Potency, µM (doses to about 9.22 µM), without a hit: at the top dose activation of IL-2 secretion, usual class: activators | 330,000 tested, under 10 active; note: % of control where 0% means no effect
#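 IL-2 release read by HTRF sandwich (Eu cryptate donor, d2 acceptor, 665 nm emission) after 48 hr exposure of primary human leukocytes to compound together with anti-CD3 beads in the absence of co-stimulatory signals.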
# The depositor's hits bear a star; ? = inconclusive; . = not tested or not shown; [ ] = remark or other dose. Unless noted, calls come from the whole dose curve; as a rule, active = well fitted curve in the direction sought with a large enough effect; inconclusive = small, poorly fitted or top-dose-only effect, or another doubt; inactive = no such curve, though single readings can be large; an effect the other way counts as inactive or inconclusive.
SMILES,TRb-SRC2 inh,TR SRC2 fluor cs,TSHR antag,NPSR antag,Coupling enz,TCR act
OCC[n+]1ccc(/C=C/c2c[nH]c3ccccc23)cc1,6%,1%,-26,-53%,-48*,3%
CC(C)(C)NC(=O)NC(=O)CN1CCc2ccccc21,0%,0%,9,-5%,-39*,-5%
Cc1cc(Cn2nnc3ccccc32)c(O)c(C(C)(C)C)c1,.,.,-45,.,.,7%
CCOC(=O)c1cc(-c2ccc(OC)cc2)n(CCC(=O)Nc2cccc(C(C)=O)c2)c1C,1%,-4%,.,.,.,.
CC(C)n1cnc2c(N(C)c3ccccc3)nc(N(CCN(C)C)Cc3ccccc3)nc21,-16%,-2%,-5,10µM*,0,3%
Cc1ccc(SCC(c2ccccc2)N2CCN(CC(C)C)CCC2=O)cc1 (configuration not stated),5%,-2%,.,.,11,.
COc1cc2c(c(OC)c1OC)C(c1ccc(O)cc1)CC(=O)O2 (configuration not stated),-1%,-2%,-5,.,-32*,-11%[46.1 µM]
O=C(NCc1cccnc1)/C(=C/c1ccc(-c2cccc(Cl)c2)o1)S(=O)(=O)c1ccccc1,-13%,-4%,-10,5µM*,2,-3%
Cc1ccc(N(Cc2cccs2)C(=O)c2ccccc2[N+](=O)[O-])cc1,-5%,0%,.,.,.,.
Cc1ccsc1C1C2=C(CC(C)(C)CC2=O)Nc2ncnn21 (configuration not stated),-8%,-2%,-3,-13%[46.1 µM],-2,-34%
CN(C)/C=C(/C(=O)c1ccc(Cl)cc1)S(=O)(=O)c1ccc(Cl)cc1,-4%,-6%,-114*,-4%[46.1 µM],5,-2%
CCOc1cc(N2CCOCC2)c(OCC)cc1NC(=O)CC12CC3CC(CC(C3)C1)C2,4%,-1%,-12,10µM*,-21,-4%
CCc1nc2ccc(C(=O)N3CCN(c4ccccc4)CC3)cc2nc1CC,-7%,-1%,-11,.,.,-5%
Cc1[nH][nH]c(=O)c1C(c1c(C)[nH][nH]c1=O)c1cn(Cc2ccccc2Cl)c2ccccc12,?,-2%,2,12%,-43*,1%[46.1 µM]
COC(=O)c1ccc(OC)c(CN2CCCN(Cc3ccc(F)cc3)S2(=O)=O)c1,.,.,3,.,-31*,4%
Cc1cccc(N2CCN(C(=O)c3cccn4c(=O)c5cc(Cl)ccc5nc34)CC2C)c1 (configuration not stated),3%,-3%,.,.,.,.
COC(=O)CCC(=O)OC1(C)C(=O)C2=CN(CCc3ccccn3)C(c3ccc(OC)cc3)=CC2=C(Br)C1=O (configuration not stated),-1%[11.2 µM],0%[11.2 µM],.,.,-8,2%
CCC(=O)NC(Nc1sc2c(c1C(=O)OC)CCC2)C(Cl)(Cl)Cl (configuration not stated),-8%,0%,-72*,-51%,-6,-5%[46.1 µM]
CC(NC(=O)/C(C#N)=C/c1ccc([N+](=O)[O-])o1)c1ccccc1 (configuration not stated),.,.,-48,.,-36*,-6%
Oc1ccc(C=Nc2ccc3ncccc3c2)c(O)c1,?,?,15,15%[7.67 µM],-52*,.
O=C(Nc1nc(-c2cc(F)ccc2F)cs1)C1=NN(c2ccccc2)C(=O)CC1,-1%,-3%,-10,-28%,-2,4%
c1ccc2oc(SCc3cn4ccsc4n3)nc2c1,-21%,2%,-2,-12%[46.1 µM],3,2%
CC(C)(C)c1ccc(C(=O)NCC(c2cccnc2)N2CCc3ccccc3C2)cc1 (configuration not stated),2%,11µM*[quencher],.,.,.,.
COc1ccc(C2CC(O)(c3ccccc3)Oc3cc(C)c(Cl)c(C)c32)cc1 (configuration not stated),2%,1%,.,.,-2,.
O=C1CCC(C2CCCCC2)CC1,2%[201 µM],0%[201 µM],.,.,.,.
SMILES,TRb-SRC2 inh,TR SRC2 fluor cs,TSHR antag,NPSR antag,Coupling enz,TCR act
CC(=O)OCCNc1cc(SCc2ccco2)c2nonc2c1[N+](=O)[O-],-6%,-17%,-15,-20%,-10,-2%[46.1 µM]
Cn1nnnc1SCCCNCc1ccccc1OCc1ccccc1F,-2%,-20%,.,.,.,.
Cc1ccc(NC2=C(N3CCOCC3)C(=O)c3ccccc3C2=O)cc1,10%,-1%,2,4%[46.1 µM],-50*,1%
CCc1cccc2c(C(=O)CSc3nncn3-c3ccccc3OC)c[nH]c12,0%,89µM*[quencher],10,8%,0,-5%[46.1 µM]
Cc1cccc2c1-c1sc(C(=O)NCCCN3CCCC(C)C3)cc1CO2 (configuration not stated),.,.,-75*,.,1,-1%
COc1ccc(Nc2ccc3c(c2)=NC2(CCCCC2)[N+]=3[O-])cc1,?,-6%,-4,?,-48*,1%
COC(=O)c1ccc(I)cc1S(=O)(=O)NC(=O)Nc1nc(C)nc(OC)n1,-2%[201 µM],1%[201 µM],.,.,.,.
